Source: PubChem BioAssay AID1662 (Broad Institute, 2009)
Among all 300,000 compounds or so, about 4,000 (1.3%) were called active.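 Rule for the calls: active = mean replicate score, as percent of positive control median, at least 50; inconclusive = mean below 50 but one replicate at or above 50; inactive = mean and every replicate below 50.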 The full list was thinned out, with actives kept by preference.

experiment: S. pyogenes SKKanGAS growth inhibitors in kanamycin, primary screen, streptokinase expression inhibitor project, SKKanGAS strain, BacTiter-Glo luminescence (AID 1662); conditions: 6 h, at 7.5 µM, hits give high values;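 note: strain carries kanamycin resistance gene driven by streptokinase promoter and grows in 40 µg/ml kanamycin; loss of luminescence reflects streptokinase promoter inhibition or plain growth inhibition; 0% = median of DMSO wells and 100% = positive control at its reference dose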

inhibition, active:
COc1cc(NS(=O)(=O)c2ccc3ccccc3c2)c2ncccc2c1 85%, Cc1ccc(C(C)C)cc1OCC(=O)Nc1ccccc1N1CCCC1 69.7%, N#Cc1c(-c2cccs2)nc(SCC(=O)c2ccc(Br)cc2)[nH]c1=O 55.8%, CNC(=S)N/N=C/c1cn(Cc2ccc(C)cc2)c2ccccc12 53.8%, Cc1cc(Cl)c2oc(C(=O)N3CCC(O)(c4ccccc4)CC3)c(C)c2c1 64.2%, CCOC(=O)c1sc(=S)n2c1[nH]c(=O)c1ccc(C(=O)OC)cc12 66.6%, COc1ccc(-c2oc3ncn(Cc4ccco4)c(=N)c3c2-c2ccc(OC)cc2)cc1 55%, Oc1ccc(/C=N/N(Cc2ccccc2)c2ccccc2)cc1 77.6%, COc1ccc(C(=O)NNC(=S)NC(=O)c2ccccc2)cc1 91.7%, COc1ccc(Cl)cc1C(=O)NNC(=S)NC(=O)/C=C/c1ccco1 80.2%, Cc1ccc(-c2nn(-c3ccccc3)cc2/C=C2\SC(=S)N(CCCCCC(=O)O)C2=O)o1 103%

inhibition, inactive:
COc1ccccc1NC(=S)N1CCN(c2ccc(F)cc2)CC1 -4.99%, Cc1noc(C)c1C(=O)N(CC(=O)NC1CCCC1)Cc1ccccc1F 2.6%, CCOP(=O)(OCC)C(Nc1cccc(C)c1)c1ccc(F)cc1 (stereo not drawn) -2.54%, O=C(c1cc2ccccc2o1)N1CCN(c2cccc(C(F)(F)F)c2)CC1 0.601%, Cc1cc(C)c2nc(N(CCN(C)C)C(=O)/C=C/c3cccs3)sc2c1 3.15%, COc1ccc(N2CCN(C(C)=C3C(=O)c4ccccc4C3=O)CC2)cc1 0.489%, CN(C)CCCN1C(=O)CSC1c1ccc([N+](=O)[O-])cc1 (stereo not drawn) 2.76%, COc1ccc(N(C(=O)c2snc(C(N)=O)c2N)C(C(=O)NC2CCCC2)c2ccco2)cc1OC (stereo not drawn) 2.77%, COc1cccc(CSc2nc3nc(C)cc(C)n3n2)c1 3.04%, COC(=O)Cn1cc(/C=C/[N+](=O)[O-])c2ccccc21 0.686%, CN1CCN(c2ccc(S(=O)(=O)Nc3ccccc3)cc2[N+](=O)[O-])CC1 -10.6%, Cc1nc(NNC(=O)c2ccccc2)cc(-c2ccccc2)n1 -2.12%, Cc1ccccc1Nc1c([N+](=O)[O-])ccc2nonc12 4.67%, COc1ccccc1/C=N/Nc1nc(C)c(C(C)=O)s1 -9.03%, CCOC(=O)C1=C(C)Nc2sc(C(=O)c3ccc(Br)cc3)c(N)c2C1c1ccc(C(=O)OC)cc1 (stereo not drawn) 22%, Clc1ccc(-c2cc(C3CCNCC3)[nH]n2)c(Cl)c1 7.25%, CC1CC(=O)N(CC(=O)Nc2cccc(Cl)c2)c2ccccc2S1(=O)=O (stereo not drawn) -1.88%, O=S(=O)(c1cccc(C(F)(F)F)c1)N1CCN(c2cnccn2)CC1 0.567%, N=c1ccn(CC(=O)NC(N)=O)c2ccccc12 -5.02%, O=C(O)c1ccc(Cn2c(=S)[nH]c3cc(Cl)ccc3c2=O)cc1 9.12%, COc1ccc(NC(=O)CS(=O)(=O)c2ccccc2)cc1 -4.25%, O=C(Nc1ccc(F)cc1)c1ccc(S(=O)(=O)NCc2cccnc2)cc1 -0.655%, C/C(=N\NC(=O)c1cccc([N+](=O)[O-])c1)c1cccnc1 -2.34%, COc1ccc(Cl)cc1C(=O)NNC(=S)NC1CCCC1 -3.8%, CC(C)COC(=O)n1c(=O)oc2ccc(S(=O)(=O)N3CCCCC3)cc21 -4.31%, O=C(NCc1ccncc1)C1CCCN(S(=O)(=O)c2ccc(Br)cc2)C1 (stereo not drawn) 3.53%, COc1ccccc1C1C(C(N)=O)=C(C)Nc2nc(CCCO)nn21 (stereo not drawn) -3.27%, CN(CCc1ccccn1)C(=O)c1ccc(OC2CCN(Cc3ccccn3)CC2)cc1 15.2%, Cn1ncc2c(NNC(=O)Cc3cccc4ccccc34)ncnc21 -0.379%, O=C(C1CCCO1)N(c1ccc(F)cc1)C1C=CS(=O)(=O)C1 (stereo not drawn) -0.303%, c1ccc(-c2nc(NCc3ccco3)c3ccccc3n2)cc1 -7.68%, O=C(CCCCCn1c(=S)[nH]c2cc3c(cc2c1=O)OCO3)N1CCN(c2ccc(F)cc2)CC1 4.31%, CC(C)(C)NC(=O)CN(C(=O)c1ccc(Cl)nc1)c1cccc2ccccc12 -17.5%, CCc1c(O)cc2n(c1=O)-c1ccccc1C2(C)C 17.4%, COc1cc(C(=O)NCC(=O)N2CC=C(c3ccccc3)CC2)cc(OC)c1OC 9.79%, COc1ccc(Cl)cc1N(CC(=O)N1CCCCC1)S(C)(=O)=O -8.05%, CCOc1ccc(NC(=O)NNC(=O)c2ccc(Cl)cc2Cl)cc1 -4.81%, Cc1cc(C(=O)N2CCC(C(=O)O)CC2)c(C(F)(F)F)o1 -3.49%, COc1cc(C=O)ccc1Oc1nnnn1-c1ccccc1 24.2%, Cc1cc2c(c(=O)n1C)C(C(C)C)C(C#N)=C(N)O2 (stereo not drawn) -0.711%, Cc1nc2nc(C)c(NS(=O)(=O)c3ccc(C(C)(C)C)cc3)c(=O)n2[nH]1 19.7%, O=C(O)CC(Cn1cnnn1)c1ccccc1 (stereo not drawn) -1.95%, CCc1nnc(NC(=O)c2sc3nc(C)cc(COC)c3c2N)s1 8.09%, CN1CCN(C(=O)CCc2nc(-c3ccc(Cl)cc3)no2)CC1 -5.8%, Cn1cccc1C(=O)N1CCc2ccccc2C1 10.2%, COC(=O)c1ccc([C@@H](O)[C@H](C)C(=O)CC(=O)OC(C)(C)C)cc1 -0.38%, CCOC(=O)C(C)n1cnc2sc(C)c(C)c2c1=O (stereo not drawn) 2.1%, C#CCNC(=O)C1=C[C@@H](c2ccccc2)[C@H](CCCO)[C@@H](OCC)O1 0.924%, O=C(NCc1nnc(SCC(=O)N2CCCc3ccccc32)o1)c1ccccc1F 3.7%, CSc1ccc(CN(C)CC(=O)NCc2ccc(F)cc2)cc1 -18.5%, COc1cc(NS(=O)(=O)c2ccc(NC(=S)NC(=O)c3ccc(Br)cc3)cc2)ncn1 16.4%, CCOC(=O)C1CCN(C(=O)COC(=O)C2CCN(S(=O)(=O)c3ccc4c(c3)OCCO4)CC2)CC1 19.6%
